Records with an inconclusive call do not appear. Activity calls are given as the source filed them. Unless noted, calls follow the shape of the dose curve; as a rule, active = well fitted curve in the direction sought with a large enough effect in the repeat runs; inconclusive = weak or mixed curves; inactive = no such curve, though single readings can be large; an effect the other way counts as inactive or inconclusive.
Columns and labels:
[1] = qHTS assay to identify small molecule antagonists of the sonic hedgehog signaling (Shh) pathway (AID 1259369; calls by dose curve; also: nearly all actives have a fitted effect of over 45% in size; also: potency is read from the fitted curve at half-maximal effect)
How it was run: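 3T3Gli1-Luc, conditioned-medium-stimulated, 24hr cpd, 37C/5% CO2; Gli1-driven firefly Luc luminescence after 30min RT with luciferase reagent. Cells plated 4hr before cpd.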

[2] = qHTS assay to identify small molecule agonists of the androgen receptor (AR) signaling pathway in the presence of an antagonist - cell viability counter screen (AID 1259379); also: nearly all actives have a fitted effect of over 25% in size; also: potency is read from the fitted curve at half-maximal effect;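 as to activity change, negative = cytotoxicity: MDA-kb2 human breast cancer cells carrying an MMTV luciferase reporter; series mostly up to about 92 µM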
How it was run: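 Cells: MDA-kb2 (MMTV-luc, AR and GR elements), 3,000/well, 5 hr settle. Added: nilutamide 3.0uM final, then compounds (15 conc.). Incubation: 16 hr, 37C, no CO2. Read-out: CellTiter-Fluor, 1 hr, fluorescence.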

[3] = qHTS assay to identify small molecule agonists of the estrogen receptor beta (ER-beta) signaling pathway - cell viability counter screen (AID 1259380); also: nearly all actives have a fitted effect of over 30% in size; also: potency is read from the fitted curve at half-maximal effect
How it was run: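 HEK293T ER-beta-UAS-bla; 2% CS-FBS; 6 hr pre-plate, 16 hr cpd at 37C/5% CO2; LiveBLAzer read first, then CellTiter-Glo 30 min RT, luminescence.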

[4] = molecular target: Estrogen receptor (Homo sapiens) (UniProt P03372); test: qHTS assay to identify small molecule agonists of the estrogen receptor alpha (ER-alpha) signaling pathway in the presence of an antagonist (AID 1259383; calls by dose curve; also: top concentration of the series differs between compounds; nearly all actives have a fitted effect of over 15% in size)
Sequence of Estrogen receptor (Homo sapiens) (P03372 whole entry, looked up): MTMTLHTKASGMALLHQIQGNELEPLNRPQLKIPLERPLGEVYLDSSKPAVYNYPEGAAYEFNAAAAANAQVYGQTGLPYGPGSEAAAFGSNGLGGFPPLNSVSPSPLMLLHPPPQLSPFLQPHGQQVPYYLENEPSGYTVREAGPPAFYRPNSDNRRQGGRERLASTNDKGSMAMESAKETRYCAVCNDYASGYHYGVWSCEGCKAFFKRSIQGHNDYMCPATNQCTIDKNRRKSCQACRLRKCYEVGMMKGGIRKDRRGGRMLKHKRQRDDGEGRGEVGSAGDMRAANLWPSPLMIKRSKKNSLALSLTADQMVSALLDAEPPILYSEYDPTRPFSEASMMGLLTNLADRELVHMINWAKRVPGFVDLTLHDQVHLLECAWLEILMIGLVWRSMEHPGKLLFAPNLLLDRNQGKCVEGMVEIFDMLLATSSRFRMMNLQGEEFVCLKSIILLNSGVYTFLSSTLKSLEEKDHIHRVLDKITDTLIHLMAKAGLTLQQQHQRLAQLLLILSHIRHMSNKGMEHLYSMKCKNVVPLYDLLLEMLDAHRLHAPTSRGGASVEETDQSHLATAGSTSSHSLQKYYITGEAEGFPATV
How it was run: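 VM7Luc4E2, endog. ER-alpha + 4×ERE-luc; charcoal-stripped FBS, phenol red-free, 5 d; 24hr plating; +10.0nM ICI-182,780 (final); cpds 15 conc, 22hr, 37C/5% CO2; ONE-Glo luminescence.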

[5] = qHTS assay to identify small molecule agonists or antagonists of the thyroid stimulating hormone receptor (TSHR) signaling pathway - wild type cell line counter screen (AID 1259384; calls by dose curve)
How it was run: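 Wild-type HEK293 cells were plated 18 h at 37 C/5% CO2, pin-dosed with compound plus Ro20-1724 medium, held 30 min at room temperature, then given cAMP-d2 and anti-cAMP-cryptate; fluorescence was read after 1 h. Fifteen concentrations, triplicate.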

[6] = molecular target: Thyrotropin receptor (Homo sapiens) (UniProt P16473); test: qHTS assay to identify small molecule antagonists of the thyroid stimulating hormone receptor (TSHR) signaling pathway (AID 1259385; calls by dose curve; also: nearly all actives have a fitted effect of over 20% in size; also: potency is read from the fitted curve at half-maximal effect)
Sequence of Thyrotropin receptor (Homo sapiens) (P16473 whole entry, looked up): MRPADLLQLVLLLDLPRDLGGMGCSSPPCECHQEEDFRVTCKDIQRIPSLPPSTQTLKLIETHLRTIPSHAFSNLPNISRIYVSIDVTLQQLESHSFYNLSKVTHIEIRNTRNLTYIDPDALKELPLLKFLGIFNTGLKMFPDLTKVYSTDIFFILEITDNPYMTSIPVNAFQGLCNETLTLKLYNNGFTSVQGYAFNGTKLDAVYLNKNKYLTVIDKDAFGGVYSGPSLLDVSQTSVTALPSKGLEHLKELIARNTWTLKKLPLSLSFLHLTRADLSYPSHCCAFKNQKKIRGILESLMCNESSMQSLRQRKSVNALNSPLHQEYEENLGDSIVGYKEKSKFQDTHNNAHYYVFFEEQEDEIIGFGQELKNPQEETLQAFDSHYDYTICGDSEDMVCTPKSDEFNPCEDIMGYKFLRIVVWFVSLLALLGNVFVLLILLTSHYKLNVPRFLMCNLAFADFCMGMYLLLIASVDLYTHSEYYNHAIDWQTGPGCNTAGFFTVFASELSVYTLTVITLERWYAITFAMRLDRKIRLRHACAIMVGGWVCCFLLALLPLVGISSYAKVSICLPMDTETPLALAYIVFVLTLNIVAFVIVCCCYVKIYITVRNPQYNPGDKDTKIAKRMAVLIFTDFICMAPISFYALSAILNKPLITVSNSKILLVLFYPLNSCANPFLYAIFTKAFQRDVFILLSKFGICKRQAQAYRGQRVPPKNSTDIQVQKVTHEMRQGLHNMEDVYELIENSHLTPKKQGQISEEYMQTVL
How it was run: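 TSHR-HEK293 cells were plated and held 18 h at 37C/5% CO2, then given compound plus Ro20-1724 and stimulated with TSH at 1.5 ng/mL final. After 30 min at room temperature, cAMP was detected with cAMP-d2/anti-cAMP-cryptate (1 h) by fluorescence.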

[7] = qHTS assay to identify small molecule agonists of the estrogen receptor alpha (ER-alpha) signaling pathway in the presence of an antagonist - cell viability counter screen (AID 1259386);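 also: cells exposed to compounds for 22 h at 37 °C before the viability read; nearly all actives have a fitted effect of over 30% in size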; also: potency is read from the fitted curve at half-maximal effect; as to activity change, negative = cytotoxicity: series mostly up to about 92 µM
How it was run: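 VM7Luc4E2, stripped-serum pre-culture 5 d; 24hr plating; +ICI-182,780 10.0nM final; cpds 15 conc, 22hr, 37C/5% CO2; CellTiter-Fluor added at 21hr, fluorescence 1hr later.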

[8] = qHTS assay to identify small molecule antagonists of the progesterone receptor (PR) signaling pathway - cell viability counter screen (AID 1346798); also: nearly all actives have a fitted effect of over 50% in size; also: potency is read from the fitted curve at half-maximal effect; as to activity change, negative = cytotoxicity: series mostly up to about 92 µM
How it was run: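 CellTiter-Glo luminescence; PR-UAS-bla HEK293T, 3,000 cells/well; compound + R5020, 16 hr, 37C/5% CO2; 30 min RT before read.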

[9] = qHTS assay to identify small molecule antagonists of the TGF-beta/Smad signaling pathway - cell viability counter screen (AID 1346824); also: nearly all actives have a fitted effect of over 50% in size; also: potency is read from the fitted curve at half-maximal effect
How it was run: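 SBE-bla HEK 293T cells were plated overnight at 37 C, then given compounds in DMSO plus TGF-beta1 (added as 0.25 ng/mL solution) for 5 hr. After the bla read, CellTiter-Glo was added to the same wells and luminescence read after 30 min at room temperature.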

[10] = qHTS assay to identify small molecule agonists of the TGF-beta/Smad signaling pathway - cell viability counter screen (AID 1346829); also: nearly all actives have a fitted effect of over 45% in size; also: potency is read from the fitted curve at half-maximal effect; as to activity change, negative = cytotoxicity: top concentration of the series differs between compounds
How it was run: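 CellTiter-Glo luminescence readout; SBE-bla HEK 293T cells, overnight plating, compound 5 hr at 37 C/5% CO2, then bla substrate 2 hr RT, then CellTiter-Glo 30 min RT.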

[11] = molecular target: Thyrotropin-releasing hormone receptor (Homo sapiens) (UniProt P34981); test: qHTS assay to identify small molecule antagonists of the thyrotropin-releasing hormone receptor (TRHR) signaling pathway (AID 1346877; active = well fitted inhibition curve with a large enough effect in the repeat runs, not every such curve was filed as active; also: series mostly up to about 51 µM)
Sequence of Thyrotropin-releasing hormone receptor (Homo sapiens) (P34981 whole entry, looked up): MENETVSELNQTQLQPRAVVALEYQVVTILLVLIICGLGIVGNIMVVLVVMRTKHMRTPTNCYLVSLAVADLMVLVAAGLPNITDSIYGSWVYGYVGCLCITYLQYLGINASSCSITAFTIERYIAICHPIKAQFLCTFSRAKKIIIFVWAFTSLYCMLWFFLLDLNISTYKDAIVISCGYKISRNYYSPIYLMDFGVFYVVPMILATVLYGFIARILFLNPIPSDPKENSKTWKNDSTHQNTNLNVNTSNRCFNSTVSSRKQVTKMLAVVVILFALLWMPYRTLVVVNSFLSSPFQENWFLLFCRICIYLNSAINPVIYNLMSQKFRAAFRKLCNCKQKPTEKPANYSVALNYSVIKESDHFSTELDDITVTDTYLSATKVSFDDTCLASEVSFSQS
How it was run: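 Intracellular calcium fluorescence, read kinetically every second over 3 min, reports TRH-evoked signalling in HEK293 cells carrying TRHR. Test compounds were added 5 min ahead of a 1 nM TRH challenge.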

[12] = molecular target: Thyrotropin-releasing hormone receptor (Homo sapiens) (UniProt P34981); test: qHTS assay to identify small molecule agonists of the thyrotropin-releasing hormone receptor (TRHR) signaling pathway (AID 1346891; calls by dose curve;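 also: HEK293 cells expressing TRHR with calcium dye readout; series mostly up to about 58 µM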)
How it was run: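 Compounds were tested as agonists at 15 concentrations, in triplicate, on TRHR-Hek293 cells; calcium-sensitive dye fluorescence was recorded for 3 min following addition.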

[13] = molecular target: Androgen receptor (Homo sapiens) (UniProt P10275); test: qHTS assay to identify small molecule agonists of the androgen receptor (AR) signaling pathway in the presence of an antagonist (AID 1259381; calls by dose curve; also: nearly all actives have a fitted effect of over 15% in size)
Sequence of Androgen receptor (Homo sapiens) (P10275 whole entry, looked up): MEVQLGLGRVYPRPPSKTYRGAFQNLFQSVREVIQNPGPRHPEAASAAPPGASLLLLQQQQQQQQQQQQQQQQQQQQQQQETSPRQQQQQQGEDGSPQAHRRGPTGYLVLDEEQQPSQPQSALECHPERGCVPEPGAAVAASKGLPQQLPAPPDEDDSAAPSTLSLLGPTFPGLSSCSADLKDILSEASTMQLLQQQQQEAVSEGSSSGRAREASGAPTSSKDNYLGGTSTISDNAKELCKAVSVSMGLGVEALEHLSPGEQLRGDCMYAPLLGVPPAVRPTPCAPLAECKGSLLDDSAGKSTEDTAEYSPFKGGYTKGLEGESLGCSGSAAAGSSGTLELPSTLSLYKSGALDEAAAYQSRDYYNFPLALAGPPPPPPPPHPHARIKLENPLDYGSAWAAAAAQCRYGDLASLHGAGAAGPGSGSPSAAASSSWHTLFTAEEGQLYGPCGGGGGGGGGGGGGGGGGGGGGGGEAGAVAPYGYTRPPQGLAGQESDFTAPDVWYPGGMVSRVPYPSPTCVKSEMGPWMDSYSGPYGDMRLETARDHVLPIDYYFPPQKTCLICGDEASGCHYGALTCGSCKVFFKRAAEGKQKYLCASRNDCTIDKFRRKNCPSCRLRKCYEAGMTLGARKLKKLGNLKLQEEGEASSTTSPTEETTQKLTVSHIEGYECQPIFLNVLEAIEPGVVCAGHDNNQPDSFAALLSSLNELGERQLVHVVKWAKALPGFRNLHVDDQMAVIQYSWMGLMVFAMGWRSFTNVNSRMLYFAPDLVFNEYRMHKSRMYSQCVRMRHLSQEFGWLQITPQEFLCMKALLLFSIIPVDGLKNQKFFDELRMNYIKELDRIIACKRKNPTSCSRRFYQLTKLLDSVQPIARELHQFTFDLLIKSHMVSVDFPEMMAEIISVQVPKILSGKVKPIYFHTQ
How it was run: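 MDA-kb2 cells, 3,000/well, rested 5hr at 37C/0% CO2 → nilutamide 3.0uM final or buffer → compounds, 15 conc. → 16hr at 37C → ONE-Glo, 30min RT → luminescence.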

[14] = qHTS assay to identify small molecule agonists of the TGF-beta/Smad signaling pathway (AID 1346859; active = well fitted activation curve with a large enough effect in the signal ratio in the repeat runs, not every such curve was filed as active; the % refers to the signal ratio; also: series mostly up to about 77 µM)
How it was run: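 After overnight seeding, SBE-bla HEK 293T cells are dosed with compounds in DMSO and kept 5 hr at 37 C, 5% CO2. LiveBLAzer-type FRET substrate is then applied for 2 hr at room temperature.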

[15] = qHTS assay to identify small molecule antagonists of the estrogen receptor beta (ER-beta) signaling pathway - cell viability counter screen (AID 1259382); also: nearly all actives have a fitted effect of over 55% in size; also: potency is read from the fitted curve at half-maximal effect;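 as to activity change, negative = cytotoxicity: HEK293T cells carrying ER-beta-UAS-bla reporter stimulated with estradiol; series mostly up to about 92 µM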
How it was run: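 Cells: ER-beta-UAS-bla HEK293T, 2,000/well, 2% CS-FBS, 6 hr settle. Cpd + E2 (1nM final), 16 hr, 37C/5% CO2. Bla FRET substrate 2 hr RT, then CellTiter-Glo 30 min RT, luminescence.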

[16] = molecular target: Progesterone receptor (Homo sapiens) (UniProt P06401); test: qHTS assay to identify small molecule agonists of the progesterone receptor (PR) signaling pathway (AID 1346784; calls by dose curve; also: nearly all actives have a fitted effect of over 30% in size)
Sequence of Progesterone receptor (Homo sapiens) (P06401 whole entry, looked up): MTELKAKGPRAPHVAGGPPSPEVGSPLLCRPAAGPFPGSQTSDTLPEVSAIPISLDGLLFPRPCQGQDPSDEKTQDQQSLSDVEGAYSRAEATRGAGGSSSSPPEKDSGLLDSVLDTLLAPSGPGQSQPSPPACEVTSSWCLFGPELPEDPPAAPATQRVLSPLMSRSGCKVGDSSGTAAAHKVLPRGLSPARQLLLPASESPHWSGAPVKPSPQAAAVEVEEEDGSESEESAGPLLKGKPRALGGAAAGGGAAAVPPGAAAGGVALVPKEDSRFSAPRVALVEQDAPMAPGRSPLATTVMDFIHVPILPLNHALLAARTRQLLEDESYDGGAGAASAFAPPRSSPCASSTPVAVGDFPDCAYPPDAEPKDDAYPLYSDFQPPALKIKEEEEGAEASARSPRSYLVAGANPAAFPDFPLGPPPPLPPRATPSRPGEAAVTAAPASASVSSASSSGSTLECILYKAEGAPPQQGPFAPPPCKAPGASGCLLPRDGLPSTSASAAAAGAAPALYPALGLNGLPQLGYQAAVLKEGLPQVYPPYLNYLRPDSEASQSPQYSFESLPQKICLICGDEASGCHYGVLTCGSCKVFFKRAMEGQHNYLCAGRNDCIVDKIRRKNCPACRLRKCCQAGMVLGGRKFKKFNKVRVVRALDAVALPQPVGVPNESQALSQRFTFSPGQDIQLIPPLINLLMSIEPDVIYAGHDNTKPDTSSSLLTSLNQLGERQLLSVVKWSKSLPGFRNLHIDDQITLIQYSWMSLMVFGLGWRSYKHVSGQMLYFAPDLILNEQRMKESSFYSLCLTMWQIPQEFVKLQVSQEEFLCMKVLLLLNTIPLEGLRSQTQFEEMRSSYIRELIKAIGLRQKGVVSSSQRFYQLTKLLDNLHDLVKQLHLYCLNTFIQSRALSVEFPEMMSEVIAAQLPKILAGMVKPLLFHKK
How it was run: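 Fluorescence from LiveBLAzer B/G FRET substrate cleavage (2 hr, RT) reported PR activation in PR-UAS-bla HEK 293T cells treated 16 hr at 37C/5% CO2 with compounds; medium contained 2% charcoal-stripped FBS.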

[17] = qHTS assay to identify small molecule agonists of the progesterone receptor (PR) signaling pathway - cell viability counter screen (AID 1346799; calls by dose curve; also: nearly all actives have a fitted effect of over 45% in size; also: potency is read from the fitted curve at half-maximal effect)
How it was run: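 In parallel with the beta-lactamase readout, cytotoxicity toward PR-UAS-bla HEK293T cells was measured by CellTiter-Glo luminescence following 16 hr compound incubation in 2% charcoal-stripped FBS medium.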

[18] = molecular target: Progesterone receptor (Homo sapiens) (UniProt P06401); test: qHTS assay to identify small molecule antagonists of the progesterone receptor (PR) signaling pathway (AID 1346795; active = well fitted inhibition curve with a large enough effect in the signal ratio in the repeat runs, not every such curve was filed as active; the % refers to the signal ratio; also: potency is read from the fitted curve at half-maximal effect)
How it was run: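 Fluorescence intensity measured 2 hr after adding beta-lactamase FRET substrate to PR-UAS-bla HEK293T cells that had been co-treated 16 hr with compound and 1 nM R5020 (final concentration) in 2% charcoal-stripped FBS.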
% is scaled to controls: 0 for no effect and ±100 for the full control effect.

O=C(Nc1cccc(Cl)c1)OCC#CCCl
inactive: Potency [4] | outcome [5] | Potency [6] | Potency [9] | Potency [10] | Potency [11] | Potency [12]
active: Potency [1] 5.45 µM | Potency [2] 54.5 µM | Potency [3] 54.5 µM | Potency [7] 61.1 µM | Potency [8] 54.5 µM

O=c1[nH]sc2cc(Cl)ccc12
inactive: Potency [1] | Potency [2] | Potency [13] | Potency [4] | outcome [5] | Potency [6] | Potency [7] | Potency [9] | Potency [10] | Potency [14] | Potency [11] | Potency [12]
active: Potency [3] 11.9 µM

O=c1[nH]cnc2nc[nH]c12
inactive: Potency [1] | Potency [2] | Potency [3] | Potency [15] | Potency [4] | outcome [5] | Potency [6] | Potency [7] | Potency [16] | Potency [8] | Potency [17] | Potency [10] | Potency [14] | Potency [11] | Potency [12]

CO[Si](CCCNc1ccccc1)(OC)OC
inactive: Potency [1] | Potency [2] | Potency [3] | Potency [15] | outcome [5] | Potency [6] | Potency [7] | Potency [18] | Potency [8] | Potency [17] | Potency [9] | Potency [10] | Potency [14] | Potency [11] | Potency [12]

CN1CCC(Nc2ncc3ncnc(Nc4ccc(F)c(Cl)c4)c3n2)CC1
active: Potency [1] 6.68 µM | Potency [3] 11.9 µM | Potency [6] 29.8 µM | Potency [8] 16.8 µM
inactive: Potency [2] | Potency [13] | outcome [5] | Potency [9] | Potency [10] | Potency [11] | Potency [12]

CSc1ccc(/C=C2/C(C)=C(CC(=O)O)c3cc(F)ccc32)cc1
active: Potency [3] 10.6 µM
inactive: Potency [1] | Potency [2] | Potency [13] | Potency [4] | outcome [5] | Potency [6] | Potency [7] | Potency [8] | Potency [17] | Potency [9] | Potency [10] | Potency [11] | Potency [12]

CCCCc1oc2ccc(NS(C)(=O)=O)cc2c1C(=O)c1ccc(OCCCN(CCCC)CCCC)cc1
active: Potency [1] 2.98 µM | Potency [2] 21.1 µM | Potency [3] 11.9 µM | Potency [15] 10.6 µM | Potency [6] 29.8 µM | Potency [7] 33.5 µM | Potency [8] 18.8 µM | Potency [17] 13.3 µM | Potency [9] 23.9 µM
inactive: outcome [5] | Potency [11] | Potency [12]

Cc1c(C)c2c(c(C)c1OC(=O)CCC(=O)O)CC[C@@](C)(CCC[C@H](C)CCC[C@H](C)CCCC(C)C)O2
active: Potency [2] 27.6 µM | Potency [3] 1.95 µM
inactive: Potency [1] | outcome [5] | Potency [6] | Potency [7] | Potency [16] | Potency [18] | Potency [10] | Potency [11] | Potency [12]

O=C(Nc1cccc(C(F)(F)F)c1)c1cc(Br)cc(Br)c1O
active: Potency [1] 1.72 µM | Potency [2] 4.33 µM | Potency [3] 24.3 µM | Potency [15] 27.3 µM | Potency [8] 21.7 µM
inactive: Potency [4] | outcome [5] | Potency [6] | Potency [12]

CCC(C)(C)C1CCCCC1OC(C)=O (stereo not drawn)
inactive: Potency [1] | Potency [2] | Potency [3] | Potency [15] | Potency [4] | outcome [5] | Potency [6] | Potency [7] | Potency [16] | Potency [18] | Potency [8] | Potency [9] | Potency [10] | Potency [14] | Potency [11] | Potency [12]

CCCCCCCC[N+](CCCCCCCC)(CCCCCCCC)CCCCCCCC
active: Potency [1] 0.768 µM | Potency [2] 17.2 µM | Potency [3] 30.6 µM | Potency [15] 21.6 µM | Potency [6] 61 µM | Potency [7] 12.2 µM | Potency [8] 30.6 µM | Potency [9] 48.9 µM | Potency [10] 43.6 µM
inactive: Potency [4] | outcome [5] | Potency [11] | Potency [12]

CC(NN)c1ccccc1 (stereo not drawn)
inactive: activity change, negative = inhibition [1] 19.3% [at 19 µM] | activity change, negative = cytotoxicity [2] -0.324% [at 19 µM] | activity change, negative = cytotoxicity [3] -2.17% [at 19 µM] | activity change, negative = cytotoxicity [15] 1.73% [at 19 µM] | cAMP activity change [5] 0.522% [at 18.9 µM] | activity change, negative = inhibition [6] -2.3% [at 19 µM] | activity change, negative = cytotoxicity [7] -1.38% [at 19 µM] | activation [16] -0.517% [at 19 µM] | activity change, negative = inhibition [18] -2.01% [at 18.9 µM] | activity change, negative = cytotoxicity [8] 0.118% [at 18.9 µM] | activity change, negative = cytotoxicity [17] -7.08% [at 19 µM] | activity change, negative = cytotoxicity [10] -16.9% [at 15.8 µM] | activation [14] 1.03% [at 15.8 µM]

CC1=C(/C=C/C(C)=C/C=C/C(C)=C/C=O)C(C)(C)CCC1
inactive: outcome [5] | Potency [14] | Potency [11] | Potency [12]
active: Potency [1] 15.3 µM | Potency [2] 60.8 µM | Potency [3] 24.2 µM | Potency [15] 30.5 µM | Potency [7] 60.8 µM | Potency [18] 54.2 µM | Potency [8] 68.2 µM | Potency [17] 60.8 µM

CCCCN(CCCC)c1ccc(C(=O)c2ccccc2C(=O)O)c(O)c1
active: Potency [3] 15.5 µM | Potency [17] 24.6 µM
inactive: Potency [1] | Potency [2] | Potency [13] | outcome [5] | Potency [6] | Potency [7] | Potency [8] | Potency [9] | Potency [10] | Potency [12]

CSc1ccc(C(=O)c2[nH]c(=O)[nH]c2C)cc1
inactive: Potency [1] | Potency [2] | Potency [3] | Potency [15] | Potency [4] | outcome [5] | Potency [6] | Potency [7] | Potency [16] | Potency [18] | Potency [8] | Potency [17] | Potency [9] | Potency [10] | Potency [14]

Source: PubChem BioAssay (Tox21)
